# Test results as given in PubChem BioAssay (EPA / NIEHS).
# Some structures have more than one record in an assay (separate samples or runs), and their calls can disagree. Activity calls are given as the source filed them. Rule for the calls: active = hit-call score of the fitted dose curve at least 0.9, where 1 is the maximum; inactive = score below 0.9.
# Read-out: Vascular cell adhesion molecule 1 (VCAM1), VCAM1 (gene 7412)
# Test: BSK_4H_VCAM1: BioMAP Diversity Plus: 4H Assay for Vascular cell adhesion molecule 1 (VCAM1) Biomarker Activity (AID 2283033)
# Conditions: primary human endothelial cells (HUVEC); actives raise or lower the signal
# Description: BSK_4H is a cell-based, multiplexed-readout assay that uses umbilical vein endothelium, a human vascular primary cell, with measurements taken at 24 hours after chemical dosing in a 96-well plate.BSK_4H_VCAM1 is an assay component measured in the BSK_4H assay. It measures VCAM-1 antibody related to regulation of gene expression using ELISA technology.Data from the assay component BSK_4H_VCAM1 was analyzed into 1 assay endpoint. This assay endpoint, BSK_4H_VCAM1, was analyzed with bidirectional fitting relative to DMSO as the negative control and baseline of activity. Using a type of binding reporter, gain or loss-of-signal activity can be used to understand changes in the signaling as they relate to the gene VCAM1. Furthermore, this assay endpoint can be referred to as a primary readout, because this assay has produced multiple assay endpoints where this one serves a signaling function. To generalize the intended target to other relatable targets, this assay endpoint is annotated to the cell adhesion molecules intended target family, where the subfamily is Immunoglobulin CAM.
# The levels of cell surface (or secreted, indicated by the prefix "s") biomarker endpoints were measured by ELISA. Overt cytotoxicity to cells in confluent adherent cultures (all systems other than the BT system) was assessed by measuring total protein levels using sulforhodamine B (SRB) staining in parallel cultures at the time of biomarker measurements, indicated as SRB endpoints. For proliferation assays for adherent cell types, individual cell types are cultured at sub-confluence and relative cell numbers quantified by SRB staining at time points optimized for each system (48 h: 3C and CASM3C systems; 72 h: BT and HDF3CGF systems; 96 h: SAg system). SRB was performed by staining cells with 0.1% SRB after fixation with 10% TCA and reading wells at 560 nm.Viability and proliferation of PBMC (T cells) was quantified by Alamar Blue reduction for the SAg and BT systems. For PBMC viability (referred to as PBMC Cytotoxicity within the assay endpoint names), cells were plated (75,000/well in a 96-well plate) and then chemical samples added for 1 h before addition of activators, SEB and TSST-1 (20 ng/mL final concentration each). Cells were incubated for 90 h. Then, Alamar Blue (20 uL/well) (Invitrogen, Cat DAL1100) was added for 6 h, and the plates were read with a fluorescence microplate reader at 546/580 nm (excitation/emission). For PBMC proliferation, cells were plated and activated as above but incubated for only 16 h prior to addition of Alamar Blue. Plates were read after 6 h.
Structure (SMILES),outcome,AC50
CCOP(=S)(OCC)SCSP(=S)(OCC)OCC,inactive,
ClCC(Cl)CCl,inactive,
Cn1sc(Cl)cc1=O,,20 µM (active)
O=[N+]([O-])c1ccc(O)c([N+](=O)[O-])c1,inactive,
O=Cc1cccc(Oc2ccccc2)c1,inactive,
Oc1ccc(-c2ccccc2)cc1,inactive,
CCOC(=O)/C=C(C)/C=C/C[C@@H](C)CCCC(C)C,,30.6 µM (active)
ClC1=C(Cl)[C@]2(Cl)[C@H]3[C@H]([C@H]4C=C[C@H]3C4)[C@@]1(Cl)C2(Cl)Cl,,7.9 µM (active)
ClC(Cl)=C(Cl)C(Cl)=C(Cl)Cl,,34.8 µM (active)
Oc1c(I)cc(I)cc1I,,20 µM (active)
C=C(C)C(=O)[O][Sn]([CH2]CCC)([CH2]CCC)[CH2]CCC,,0.148 µM (active)
CCN1CCC2(CC1)COc1cc3c(cc12)N(C(=O)c1ccc(-c2ccc(-c4nnc(C)o4)cc2C)cc1)CC3,,27.8 µM (active)
CCCCC(CC)CO[N+](=O)[O-] (stereo not given),,30.5 µM (active)
CC(C)(C)c1cc(O)ccc1O,,23.2 µM (active)
CC(=O)OC(c1ccccc1)C(Cl)(Cl)Cl (stereo not given),inactive,
Nc1ncc([N+](=O)[O-])s1,inactive,
NC(=S)Nc1ccccc1,inactive,
CC(=O)[O][Hg][c]1ccccc1,,2.37 µM (active)
Cc1ccccc1N,inactive,
COP(=S)(OC)Oc1ccc(S(=O)(=O)N(C)C)cc1,inactive,

Structure (SMILES),outcome,AC50
O=C(O)C(F)(F)C(F)(F)C(F)(F)C(F)(F)C(F)(F)C(F)(F)C(F)(F)C(F)(F)C(F)(F)C(F)(F)F,inactive,33.2 µM (active)
CC(=O)C(Cl)C(=O)N(C)C (stereo not given),,24.3 µM (active)
O=C1C2(Cl)C3(Cl)C4(Cl)C(Cl)(Cl)C5(Cl)C3(Cl)C1(Cl)C5(Cl)C24Cl (stereo not given),,8.36 µM (active)
O=C(Nc1ccc2[nH]ccc2c1)c1cc2cc(F)ccc2n1Cc1cccc(F)c1,,8.66 µM (active)
COC(=O)c1sccc1S(=O)(=O)NC(=O)Nc1nc(C)nc(OC)n1,inactive,
C[C@@H]1C[C@@H]([C@H](O)CC2CC(=O)NC(=O)C2)C(=O)[C@@H](C)C1,,17.7 µM (active)
O=C(O)CCC(F)(C(F)(F)F)C(F)(F)F,inactive,
CC12CC1(C)C(=O)N(c1cc(Cl)cc(Cl)c1)C2=O (stereo not given),inactive,
OCc1ccco1,inactive,
CC(C)(C)CC(C)(C)c1ccc(O)cc1,,7.98 µM (active)
COP(=S)(OC)Oc1ccc(Sc2ccc(OP(=S)(OC)OC)cc2)cc1,,30.2 µM (active)
COP(=S)(OC)Oc1cc(Cl)c(Cl)cc1Cl,,24.9 µM (active)
O=S(=O)(c1ccc(Cl)cc1)c1ccc(Cl)cc1,inactive,
CN(C)N=O,inactive,
CCCCCCCCC(=O)NCc1ccc(O)c(OC)c1,inactive,
BrCCBr,inactive,
COC(=O)Cc1ccccc1,inactive,
NC(=O)O,inactive,
CCC(=O)C(CC(C)N(C)C)(c1ccccc1)c1ccccc1 (stereo not given),inactive,
